Autofluor 339: intrinsic fluorescence of library compounds, ex339/em460 – biochemical, MLSMR library, data from DPM-DC assay, artefact control, profiling panel; fluorescence fold increase at 10 µM; 65,000 tested, 5.5% active; compound autofluorescence, ex339/em460 nm, NADH buffer; hits give high values; 1 = no-compound wells, NADH background;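 active means at 10 µM, mean starting fluorescence two-fold or more over control wells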;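 further: signal is the first read of a kinetic run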
Spn MK inh: blocks S. pneumoniae mevalonate kinase; purified MK, PK/LDH-coupled NADH absorbance 340 nm; inhibition, % at 10 µM; 65,000 tested, 0.48% active; AID 555;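 active means ranked among the strongest by inhibition in the single 10 µM screen, a fixed top-ranked set picked for dose follow-up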
Spn PMK inh: blocks S. pneumoniae phosphomevalonate kinase. purified PMK, PK/LDH-coupled NADH absorbance 340 nm. inhibition, % at 10 µM. 65,000 tested, 0.49% active;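 active means top-ranked compounds by inhibition in the single 10 µM screen, taking a fixed number of the strongest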;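 further: 0% = full reaction with DMSO carrier and 100% = background rate without enzyme reaction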
A340 absorber: compounds absorbing at 340 nm. compound absorbance at 340 nm, fold over control. fold change at 10 µM. 65,000 tested, under 10 active;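 active means at 10 µM dose, initial 340 nm absorbance at least 2 fold that of control wells; inactive means change under 2 fold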;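 further: initial absorbance extrapolated from kinetic A340 decline of NADH oxidation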
Spn DPM-DC inh: blocks S. pneumoniae diphosphomevalonate decarboxylase; purified DPM-DC, PK/LDH coupled NADH fluorescence; calls only at 10 µM; 65,000 tested, 0.49% active; AID 556;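 active means the 320 compounds with the highest percent inhibition in the single-dose primary screen, excluding strongly autofluorescent ones, cut at about 32% in these data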;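 further: kinetic rate of NADH fluorescence loss reporting ADP formed by the decarboxylase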
NADH enzymes: blocks coupling enzymes of NAD/NADH assays. 65,000 tested, 0.02% active. coupled PK/LDH NADH assays, four targets. IC50, µM (top dose mostly 10 µM), without a hit: at the top dose inhibition;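 active means single-dose screening hits from any of four coupled enzyme assays that gave an IC50 when retested across doses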;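 further: the DPM-DC format reads NADH fluorescence rather than 340 nm absorbance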
* hit, by the source's call; i = inactive; · = no result given; + = active, no number. An excerpt weighted towards active compounds, which were near 6.8% of everything screened.

SMILES | Autofluor 339 | Spn MK inh | Spn PMK inh | A340 absorber | Spn DPM-DC inh | NADH enzymes
O=C(CC1(O)C(=O)N(Cc2ccccc2)c2ccccc21)c1ccncc1 (centres undefined) | 1.15 | 0.0 | 5.0 | 1.03 | i | 2.0%
CCOC(=O)N1CCN(S(=O)(=O)c2ccc3[nH]cc(C(=O)O)c(=O)c3c2)CC1 | 2.38* | 3.0 | 17.0 | 1.06 | i | 10.0%
CCc1nc2ccccc2n(CCOCCn2c(=O)c(CC)nc3ccccc32)c1=O | 1.3 | 6.0 | 0.0 | 1.04 | i | 2.0%
O=C(COC(=O)c1ccccc1NC(=O)c1ccco1)NCCC1=CCCCC1 | 2.03* | 9.0 | 14.0 | 1.07 | · | 12.0%
COc1ccc(-n2c(=O)[nH]cc(C(=O)N3CCCc4ccccc43)c2=O)cc1 | 1.11 | 6.0 | 5.0 | 1.02 | i | 4.0%
CCOC(=O)c1c(CN2CCN(CCO)CC2)n(C)c2cc(Br)c(OC)cc12 | 1.07 | 10.0 | 0.0 | 1.04 | i | 3.0%
CNC(=O)c1[nH]cnc1C(=O)Nc1cccc(OC)c1 | 1.1 | 4.0 | 8.0 | 1.07 | i | 4.0%
COc1ccc(NC(=O)c2oc3ccccc3c2NC(=O)c2ccco2)c(OC)c1 | 5.06* | 0.0 | 9.0 | 1.07 | · | 5.0%
CC12C(=O)N(Cc3ccccc3)C(=O)C1C1C=CC2C1 (centres undefined) | 1.14 | 12.0 | 3.0 | 1.01 | i | 5.0%
CC1CCc2nn(CC(=O)NCCC3=CCCCC3)cc2C1 (centres undefined) | 1.12 | 6.0 | 5.0 | 1.07 | i | 4.0%
O=C(COc1ccc(S(=O)(=O)NC2CCCCC2)cc1)NCc1ccccn1 | 1 | 10.0 | 6.0 | 1.01 | i | 5.0%
O=C(CSc1nnc(-c2ccco2)n1-c1ccccc1)N1CCN(C(=O)c2ccco2)CC1 | 1.01 | 4.0 | 13.0 | 0.96 | i | 4.0%
CCCCc1cc2c(c(NC(=O)CC)n1)c(=O)oc1ccccc12 | 2.25* | 0.0 | 6.0 | 1.07 | i | 4.0%
COc1ccccc1CC(NC(C)=O)C(=O)N1CCN(C(=O)Nc2ccccc2Cl)CC1 (centres undefined) | 1.09 | 7.0 | 8.0 | 1.02 | i | 5.0%
O=C(NCc1cccnc1)C1CCN(S(=O)(=O)N2CCC3(CC2)OCCO3)CC1 | 1.09 | 3.0 | 16.0 | 0.99 | i | 6.0%
COCc1cc(C)nc2sc(C(=O)N3CCN(c4ccccc4)CC3)c(N)c12 | 1.24 | 6.0 | 6.0 | 1.08 | i | 7.0%
O=C(O)CCc1nn2cc(-c3ccccc3)nc2[nH]c1=O | 2.35* | 3.0 | 4.0 | 1.07 | · | 4.0%
Cc1cc(NCc2ccccc2)nc(-c2ccccc2O)n1 | 2.19* | 9.0 | 9.0 | 1.09 | · | 9.0%
COCC(=O)N(Cc1cc2ccc(C)cc2[nH]c1=O)c1ccc(OC)cc1 | 1.25 | 5.0 | 4.0 | 1.02 | i | 3.0%
CCOc1cc2[nH]c(=O)n(Cc3ccc(C(=O)NCCOC)cc3)c(=O)c2cc1OCC | 0.92 | 8.0 | 12.0 | 1.06 | + | 18.0%
CCOC(=O)c1cnc2cc3c(cn2c1=O)CCCC3 | 5.02* | 5.0 | 16.0 | 1.15 | · | 11.0%
CCN(CC)c1nc2ccccc2n2cnnc12 | 1.05 | 3.0 | 18.0 | 1.11 | + | 18.0%
O=C(COc1ccccc1Cl)OCC(=O)N1CCN(S(=O)(=O)c2ccccc2)CC1 | 0.99 | 0.0 | 19.0 | 0.96 | i | 5.0%
CCOc1cccc(C2C(C#N)=C(N)Oc3cc(C)oc(=O)c32)c1OCC (centres undefined) | 1.07 | 0.0 | 3.0 | 1.01 | i | 1.0%
COc1ccc(-c2cc(=O)oc3c(C)c(OCc4nn[nH]n4)ccc23)cc1 | 1.74 | 0.0 | 7.0 | 1.16 | i | 3.0%
SMILES | Autofluor 339 | Spn MK inh | Spn PMK inh | A340 absorber | Spn DPM-DC inh | NADH enzymes
Cc1cc(C)cc(CC2CC(=O)N(c3nc(C)cc(C)n3)C2=O)c1 (centres undefined) | 1 | 6.0 | 25.0* | 0.89 | i | 10.0%
COc1ccc(-c2cc3nc(C)c(CCC(=O)NCc4ccco4)c(C)n3n2)c(OC)c1 | 2.17* | 0.0 | 8.0 | 1.01 | i | 5.0%
O=C(Nc1ccccc1C(=O)Nc1ccccc1C(=O)NCc1ccco1)c1ccco1 | 2.31* | 8.0 | 0.0 | 1.13 | i | 5.0%
COC(=O)C1=C(C)NC2=C(C(=O)CCC2)C1c1cccc(C)n1 (centres undefined) | 3.95* | 11.0 | 7.0 | 1.01 | · | 9.0%
CCOC(=O)N1CCN(C(=O)CCc2c(C)nc3nc(C)nn3c2C)CC1 | 1.08 | 5.0 | 10.0 | 0.98 | i | 5.0%
CCCCn1c(NC(=O)CC)c(C#N)c2nc3ccccc3nc21 | 2.96* | 9.0 | 19.0 | 1.01 | · | 7.0%
CC1(C)Cc2c(C#N)c(N3CCN(C(=O)c4ccco4)CC3)nc(Cc3ccccc3)c2CO1 | 2.25* | 15.0 | 7.0 | 1.03 | · | 11.0%
COc1nc(-c2ccccc2)ccc1-c1noc(COc2ccccc2)n1 | 2.12* | 17.0 | 0.0 | 1.09 | · | 9.0%
CC(C)Cn1c(N)c(C(=O)NCC2CCCO2)c2nc3ccccc3nc21 (centres undefined) | 2.11* | 5.0 | 3.0 | 1.06 | · | 4.0%
C=CCn1c(SCC(=O)/C(C#N)=C(\C)N)nc2sc(CC)cc2c1=O | 1.09 | 6.0 | 0.0 | 1.08 | i | 2.0%
CCOC(=O)N1CCC(NC(=O)c2ccc3c(c2)N(C)CCS3)CC1 | 3.4* | 0.0 | 9.0 | 1.02 | · | 3.0%
COCC(=O)Nc1c(C(=O)Nc2cccc(OC)c2)oc2ccccc12 | 1.29 | 7.0 | 8.0 | 1.07 | i | 5.0%
COc1ccc(NC(=O)c2ccco2)cc1NC(=O)c1ccc(Br)o1 | 1.11 | 9.0 | 9.0 | 1.08 | i | 11.0%
OCC1(CO)COC2(CCCC2)N1 | 1.11 | 6.0 | 10.0 | 1.03 | i | 5.0%
COc1ccc(C(=O)Nc2nc(N)n(-c3ccccc3)n2)cc1OC | 1.09 | 0.0 | 5.0 | 1.01 | i | 2.0%
Cc1ccc(-c2cn3cccnc3n2)cc1NC(=O)c1c(-c2ccccc2Cl)noc1C | 5.22* | 0.0 | 10.0 | 1.03 | · | 5.0%
O=C(c1c[nH]c2ccc(S(=O)(=O)N3CCC4(CC3)OCCO4)cc2c1=O)N1CCOCC1 | 2.1* | 0.0 | 18.0 | 1.07 | · | 9.0%
CCc1cc(=O)oc2cc(OCC(=O)N(CC)CC)c(Cl)cc12 | 1.54 | 7.0 | 12.0 | 1.1 | i | 10.0%
COc1cccc(OC)c1OCCCCN1CCCC1 | 1.01 | 52.0* | 8.0 | 1.07 | i | 20.0%
Cc1ccc(S(=O)(=O)N2c3ccccc3NC(=O)C2CC(=O)Nc2ccccc2)cc1 (centres undefined) | 1.42 | 14.0 | 8.0 | 1.03 | i | 7.0%
Cc1ccc(C)c(S(=O)(=O)Nc2ccccc2C(=O)Nc2cc(C)on2)c1 | 2.24* | 6.0 | 0.0 | 1.08 | · | 3.0%
CCO/C(C)=N/n1c2nc3ccccc3nc2c2c(=O)n(CC(C)C)c(C)nc21 | 1.08 | 0.0 | 0.0 | 1.09 | i | 0.0%
COC(=O)c1ccc(-c2ccc(C(=O)N3CCCN(C)CC3)cc2)cc1 | 1.08 | 0.0 | 8.0 | 1.01 | i | 3.0%
COc1ccc2nc(C)c3c(c2c1)OC(C)C3 (centres undefined) | 1.69 | 3.0 | 0.0 | 1.07 | i | 2.0%
CCOC(=O)c1c(-c2ccccc2)[nH]c2ccc(O)cc12 | 3.74* | 9.0 | 1.0 | 1.09 | · | 5.0%
